{"source": "the antibiotic and cytotoxicity screens of Wong et al. (2023)", "note": "Hit rate of the full screen: of about 39,000 compounds, about 1,500 (3.8%) were called active. Only a selection was taken, and actives are over-represented in it overall.", "data": [{"test_system": "HSkMC (human skeletal muscle cells)", "experiment": "cytotoxicity call (relative viability < 0.9)", "conditions": "10 µM", "values": [{"compound": "CCOc1ccc(CN)cn1", "cytotoxicity call": "inactive"}, {"compound": "COC(=O)[C@]1(Cc2ccccc2CN=[N+]=[N-])N=C(c2ccc(OCCCO)cc2)O[C@@H]1c1ccccc1N=[N+]=[N-]", "cytotoxicity call": "inactive"}, {"compound": "CC12CCC3C(CC=C4CC(O)CCC43C)C1CCC2=O", "note": "(stereo unspecified)", "cytotoxicity call": "inactive"}, {"compound": "C[C@@H]1O[C@@H](O[C@H]2CC[C@]3(C=O)[C@H]4CC[C@]5(C)[C@@H](C6=CC(=O)OC6)CC[C@]5(O)[C@@H]4CC[C@]3(O)C2)[C@H](O)[C@H](O)[C@H]1O", "cytotoxicity call": "active"}, {"compound": "CCCCCC1C(=O)OC(C)C(NC(=O)c2cccc(NC=O)c2O)C(=O)OC(C)C1OC(=O)CC(C)C", "note": "(stereo unspecified) [ANTIMYCIN A (A1 shown) ]", "cytotoxicity call": "inactive"}, {"compound": "C=C(C)[C@@H]1[C@H]2OC(=O)[C@H]1[C@]1(O)C[C@H]3O[C@]34C(=O)O[C@H]2[C@]14C", "cytotoxicity call": "inactive"}, {"compound": "CC1OC(OC2CC(O)C3(CO)C4C(O)CC5(C)C(C6=CC(=O)OC6)CCC5(O)C4CCC3(O)C2)C(O)C(O)C1O.O.O.O.O.O.O.O.O", "note": "(stereo unspecified)", "cytotoxicity call": "active"}, {"compound": "C[C@@H]1CN([C@@H](C)CO)C(=O)CCCn2cc(nn2)CO[C@@H]1CN(C)C(=O)Oc1ccc2ccccc2c1", "cytotoxicity call": "inactive"}, {"compound": "CC[C@@H](N)[C@@H](O)c1ccc(O)c(O)c1", "cytotoxicity call": "active"}, {"compound": "CO[C@H]1[C@H](O)[C@@H](O[C@H]2[C@@H](C)O[C@@H](O[C@H]3[C@H](C)O[C@H](O[C@H]4CC[C@@]5(C)[C@@H](CC[C@@]6(O)[C@@H]5C[C@@H](O)[C@]5(C)[C@]6(O)CC[C@@]5(O)[C@@H](C)O)C4)C[C@@H]3OC)C[C@H]2OC)O[C@@H](C)[C@H]1O", "cytotoxicity call": "inactive"}, {"compound": "[N-]=[N+]=NCc1ccccc1C[C@]1(C(=O)N2CCOCC2)N=C(c2ccc(OCCCO)cc2)O[C@H]1c1ccccc1N=[N+]=[N-]", "cytotoxicity call": "inactive"}, {"compound": "CCC1=C[C@@H]2[C@H](C1)C[C@]2(CN)CC(=O)O", "cytotoxicity call": "inactive"}, {"compound": "O=c1[nH]c(=O)n(Cl)c(=O)n1Cl", "cytotoxicity call": "inactive"}, {"compound": "CC[C@@]1(O)C[C@H](O[C@H]2C[C@H](N(C)C)[C@H](O)[C@H](C)O2)c2c(cc3c(c2O)C(=O)c2c(O)ccc(O)c2C3=O)[C@H]1C(=O)OC", "cytotoxicity call": "inactive"}, {"compound": "CC12CCC3C(CCC4CC(O)CCC43C)C1CCC2O", "note": "(stereo unspecified)", "cytotoxicity call": "inactive"}, {"compound": "CC(C)(C)OC(=O)N[C@H]1[C@@H]2CNC[C@@H]21", "cytotoxicity call": "inactive"}, {"compound": "[N-]=[N+]=NCc1ccccc1C[C@]1(C(=O)NCCN2CCOCC2)N=C(c2ccc(OCCCO)cc2)O[C@H]1c1ccccc1N=[N+]=[N-]", "cytotoxicity call": "inactive"}, {"compound": "FCCN1C[C@H]2CCN[C@H]2C1", "cytotoxicity call": "inactive"}, {"compound": "CCO[C@H]1[C@H]2CC[C@@H]1NC2", "cytotoxicity call": "inactive"}, {"compound": "C[C@@H]1CC[C@@]2(OC1)O[C@H]1C[C@H]3[C@@H]4CC=C5C[C@@H](O[C@@H]6O[C@H](CO)[C@@H](O[C@@H]7O[C@@H](C)[C@H](O)[C@@H](O)[C@H]7O)[C@H](O)[C@H]6O[C@@H]6O[C@@H](C)[C@H](O)[C@@H](O)[C@H]6O)CC[C@]5(C)[C@H]4CC[C@]3(C)[C@H]1[C@@H]2C", "cytotoxicity call": "active"}, {"compound": "CC1CCC2(NC1)OC1CC3C4CC=C5CC(O)CCC5(C)C4CCC3(C)C1C2C", "note": "(stereo unspecified)", "cytotoxicity call": "inactive"}, {"compound": "CCC(C(=O)[O-])C1CCC(C)C(C(C)C(O)C(C)C(=O)C(CC)C2OC3(C=CC(O)C4(CCC(C)(C5CCC(O)(CC)C(C)O5)O4)O3)C(C)CC2C)O1.[Na+]", "note": "(stereo unspecified)", "cytotoxicity call": "inactive"}, {"compound": "C1COC2(CCNCC2)OC1", "cytotoxicity call": "inactive"}, {"compound": "CC(=O)O[C@H]1C[C@H](O[C@H]2[C@@H](O)C[C@H](O[C@H]3[C@@H](O)C[C@H](O[C@H]4CC[C@@]5(C)[C@@H](CC[C@H]6[C@@H]5C[C@@H](O)[C@]5(C)[C@@H](C7=CC(=O)OC7)CC[C@]65O)C4)O[C@@H]3C)O[C@@H]2C)O[C@H](C)[C@H]1O[C@@H]1O[C@H](CO)[C@@H](O)[C@H](O)[C@H]1O", "cytotoxicity call": "active"}, {"compound": "COc1ccccc1C1(N)CC1", "cytotoxicity call": "inactive"}, {"compound": "O=C(CBr)N1CC([N+](=O)[O-])([N+](=O)[O-])C1", "cytotoxicity call": "inactive"}, {"compound": "Cc1ccc2[nH]cc(C[C@@H](C)N)c2c1", "cytotoxicity call": "inactive"}, {"compound": "COC(=O)[C@]1(Cc2ccccc2N=[N+]=[N-])N=C(c2ccc(OCCCO)cc2)O[C@@H]1c1ccccc1CN=[N+]=[N-]", "cytotoxicity call": "inactive"}, {"compound": "O=C(NN=Cc1ccc([N+](=O)[O-])o1)c1cc([N+](=O)[O-])cc([N+](=O)[O-])c1O", "cytotoxicity call": "inactive"}, {"compound": "COCC(=O)N1[C@@H]2c3ccc(C4=CCCC4)c(=O)n3C[C@H]1[C@H](CO)[C@H]2C(=O)OC", "cytotoxicity call": "inactive"}, {"compound": "COc1cc([C@@H](O)CN)ccc1O", "cytotoxicity call": "inactive"}, {"compound": "COC(=O)[C@@]1(Cc2ccccc2N=[N+]=[N-])N=C(c2ccc(OCCCO)cc2)O[C@H]1c1ccccc1CN=[N+]=[N-]", "cytotoxicity call": "inactive"}, {"compound": "CC(C)C[C@@H](NC(=O)[C@H](Cc1ccccc1)NC(=O)CNC(=O)[C@@H](C)NC(=O)[C@@H](N)Cc1ccc(O)cc1)C(=O)O", "cytotoxicity call": "inactive"}, {"compound": "Cc1cc(N2CCN(C)CC2)ncn1", "cytotoxicity call": "inactive"}, {"compound": "CN[C@H]1C[C@@H](N)[C@H](O)[C@@H](O[C@@H]2O[C@H](CO)[C@H](O)[C@@H]3O[C@@]4(O[C@H]23)O[C@H]([C@@H](N)CO)[C@H](O)[C@H](O)[C@H]4O)[C@@H]1O", "cytotoxicity call": "active"}, {"compound": "C[C@H](CO)N1C[C@H](C)[C@@H](CN(C)C(=O)Oc2ccc3ccccc3c2)OCc2cnnn2CCCC1=O", "cytotoxicity call": "inactive"}, {"compound": "COC(=O)C[C@H]1CC[C@@H]2NC[C@@H](O)COC[C@H]2O1", "cytotoxicity call": "inactive"}, {"compound": "Cc1cnc(C(=O)N2C[C@H]3CNC[C@H]3C2)cn1", "cytotoxicity call": "inactive"}, {"compound": "O=C(O)C[C@@H]1CC[C@H]2NC[C@@H](O)COC[C@@H]2O1", "cytotoxicity call": "inactive"}, {"compound": "Cc1ccc(OC(=O)N(C)C[C@H]2OCc3ccccc3-c3c(n(C)c4ccccc34)C(=O)N([C@@H](C)CO)C[C@@H]2C)cc1", "cytotoxicity call": "inactive"}, {"compound": "CO[C@H]1[C@@H](O)[C@@H](O[C@H]2CC[C@]3(C=O)[C@@H]4[C@@H](CC[C@]3(O)C2)[C@@]2(O)CC[C@H](C3=CC(=O)OC3)[C@@]2(C)C[C@H]4OC(C)=O)O[C@@H](C)[C@@H]1OC(C)=O", "cytotoxicity call": "inactive"}, {"compound": "C=CCC1(C(C)CCC)C(=O)N=C([S-])NC1=O.[Na+]", "note": "(stereo unspecified)", "cytotoxicity call": "inactive"}, {"compound": "O=C(NC(=O)c1c(F)cccc1F)Nc1ccc(Cl)cc1", "cytotoxicity call": "inactive"}, {"compound": "O=c1[nH]c2ccccc2n1C1CCN(CCCC(c2ccc(F)cc2)c2ccc(F)cc2)CC1", "cytotoxicity call": "active"}, {"compound": "CN(C)c1ccc(CCN)cc1", "cytotoxicity call": "inactive"}, {"compound": "CO[C@H]1[C@H]2CC[C@@H]1NC2", "cytotoxicity call": "inactive"}, {"compound": "CN(C)C(=O)C(CCN1CCC(O)(c2ccc(Cl)cc2)CC1)(c1ccccc1)c1ccccc1.Cl", "cytotoxicity call": "inactive"}, {"compound": "COC(=O)[C@@]1(Cc2ccccc2CN=[N+]=[N-])N=C(c2ccc(OCCCO)cc2)O[C@H]1c1ccccc1N=[N+]=[N-]", "cytotoxicity call": "inactive"}, {"compound": "O=C1C=C2C=CC3CC2(O1)C1CCCCN31", "note": "(stereo unspecified)", "cytotoxicity call": "inactive"}, {"compound": "c1cn(C[C@H]2CC[C@H]3NCCO[C@@H]23)cn1", "cytotoxicity call": "inactive"}, {"compound": "O=C(CCCN1CCC2(CC1)C(=O)N(Cc1cccc(F)c1)CN2c1ccccc1)c1ccc(F)cc1", "cytotoxicity call": "inactive"}, {"compound": "[N-]=[N+]=CC(=O)OCC(N)C(=O)O", "note": "(stereo unspecified)", "cytotoxicity call": "inactive"}, {"compound": "Cc1nn[nH]n1", "cytotoxicity call": "inactive"}, {"compound": "C[C@]12CC[C@](C)(O1)[C@H](C(=O)O)[C@@H]2C(=O)O", "cytotoxicity call": "inactive"}, {"compound": "C[CH2][Hg][S]c1ccccc1C(=O)[O-].[Na+]", "cytotoxicity call": "active"}, {"compound": "O=c1[nH]c2ccccc2n1C1CCN(Cc2ccc(-c3nc4cc5[nH]cnc5cc4nc3-c3ccccc3)cc2)CC1", "cytotoxicity call": "active"}, {"compound": "Oc1ccc(Cl)cc1Cc1cc(Cl)ccc1O", "cytotoxicity call": "inactive"}, {"compound": "CC[C@@H](C(=O)[C@@H](C)[C@@H](O)[C@H](C)[C@@H]1O[C@@H]([C@@H](CC)C(=O)O)CC[C@@H]1C)[C@H]1O[C@]2(C=C[C@@H](O)[C@]3(CC[C@@](C)([C@H]4CC[C@](O)(CC)[C@H](C)O4)O3)O2)[C@H](C)C[C@@H]1C", "cytotoxicity call": "active"}, {"compound": "C[N+]12CCC(CC1)C(OC(=O)C(O)(c1ccccc1)c1ccccc1)C2.[Br-]", "note": "(stereo unspecified)", "cytotoxicity call": "inactive"}, {"compound": "c1cc2c(cc1CN1CCNCC1)OCO2", "cytotoxicity call": "inactive"}, {"compound": "Br.COC(=O)C1=CCCN(C)C1", "cytotoxicity call": "inactive"}, {"compound": "C=C(C)[C@@H]1CCC(C)=C[C@H]1c1c(O)cc(CCCCC)cc1O", "cytotoxicity call": "active"}, {"compound": "CC[C@@H](C)[C@H]1NC(=O)C(C(C)=O)=C1O", "cytotoxicity call": "inactive"}, {"compound": "CC1(C)C(=O)C=CC2(C)C1CC(O)C1(C)C2CCC2(C)C(c3ccoc3)OC(=O)C3OC321", "note": "(stereo unspecified)", "cytotoxicity call": "inactive"}, {"compound": "C[C@@]1(C(=O)O)[C@H]2CC[C@@H](O2)[C@@]1(C)C(=O)O", "cytotoxicity call": "active"}, {"compound": "COc1cc(C2c3cc4c(cc3C(O)C3COC(=O)C23)OCO4)cc(OC)c1OC", "note": "(stereo unspecified)", "cytotoxicity call": "inactive"}, {"compound": "CC(=O)OC1CC(OC2C(O)CC(OC3C(O)CC(OC4CCC5(C)C(CCC6C5CC(O)C5(C)C(C7=CC(=O)OC7)CCC65O)C4)OC3C)OC2C)OC(C)C1OC1OC(CO)C(O)C(O)C1O", "note": "(stereo unspecified)", "cytotoxicity call": "active"}, {"compound": "CC(=O)[O][Hg][c]1ccccc1", "cytotoxicity call": "active"}, {"compound": "CC[n+]1c(-c2ccccc2)c2cc(N)ccc2c2ccc(N)cc21.[Br-]", "cytotoxicity call": "inactive"}, {"compound": "NCCO.NCCO.O[AsH]O[AsH]O", "note": "(stereo unspecified)", "cytotoxicity call": "inactive"}, {"compound": "NC(=O)c1cn([C@@H]2O[C@H](CO)[C@@H](O)[C@H]2O)c2ncnc(N)c12", "cytotoxicity call": "inactive"}, {"compound": "Cc1n[nH]c(=O)nc1N1CCN(C)CC1", "cytotoxicity call": "inactive"}, {"compound": "CC(C)=CCC[C@]1(C)C=Cc2c(O)c3c(c(CC=C(C)C)c2O1)O[C@]12[C@H](C[C@@H]4C[C@H]1C(C)(C)O[C@]2(C/C=C(/C)C(=O)O)[C@@H]4O)C3=O", "cytotoxicity call": "inactive"}, {"compound": "Cc1noc(C)c1CN1CCNCC1", "cytotoxicity call": "inactive"}, {"compound": "CCCCCCCCCCCCCCCC[n+]1ccccc1", "cytotoxicity call": "active"}, {"compound": "COc1cccc(-c2ccc3c(CCN)c[nH]c3c2)c1", "cytotoxicity call": "inactive"}, {"compound": "C[C@@]12C(=O)OC(=O)[C@]1(C)[C@H]1CC[C@@H]2O1", "cytotoxicity call": "active"}, {"compound": "O=C1C=C2C(=CCOC2O)O1", "note": "(stereo unspecified)", "cytotoxicity call": "active"}, {"compound": "CN1CCc2cc3c(cc2[C@@H]1O)OCO3", "cytotoxicity call": "inactive"}, {"compound": "CN1C(=O)[C@]23CC4=CC=C[C@H](O)[C@H]4N2C(=O)[C@@]1(CO)SS3", "cytotoxicity call": "active"}, {"compound": "C=C(C)[C@H]1CN[C@H](C(=O)O)[C@H]1CC(=O)O", "cytotoxicity call": "inactive"}, {"compound": "CC(C)C[C@@H]1C(=O)N2CCC[C@@H]2[C@]2(O)O[C@@](NC(=O)[C@@H]3C=C4c5cccc6[nH]cc(c56)C[C@@H]4N(C)C3)(C(C)C)C(=O)N12", "cytotoxicity call": "inactive"}, {"compound": "N.N.[Cl][Pt][Cl]", "cytotoxicity call": "inactive"}, {"compound": "C1C[C@@H]2C[C@@H]2N1", "cytotoxicity call": "inactive"}, {"compound": "CC1=C2C(=COC(C)C2C)C(O)=C(C(=O)O)C1=O", "note": "(stereo unspecified)", "cytotoxicity call": "inactive"}, {"compound": "COC(=O)[C@@H]1[C@@H](CO)[C@@H]2Cn3c(ccc(C4=CCCC4)c3=O)[C@H]1N2S(=O)(=O)c1cn(C)cn1", "cytotoxicity call": "inactive"}]}]}
